# LYPLA1 inh = LYPLA1 inhibitors, primary screen, counter-screen for PME1 inhibitor project, biochemical, fluorescence polarization, FP-Rh probe ABPP; Acyl-protein thioesterase 1 (Homo sapiens), O75608; recombinant LYPLA1; inhibition, % at 5.9 µM; hit rate 0.16% among 320,000; AID 2174, 2009;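 active = inhibition above the mean of all tested compounds plus 3 SD, set per campaign, cut at about 14% in these data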;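 also: inhibitors block serine hydrolase probe labeling of LYPLA1 so polarization falls; 0% = enzyme with DMSO and 100% = wells lacking LYPLA1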
# PAFAH1B2 FP inh = PAFAH1B2 enzyme inhibitors, primary screen, biochemical, fluorescence polarization, human. recombinant PAFAH1B2, FP-rhodamine activity probe. inhibition, % at 3.39 µM. hit rate 1.2% among 340,000. AID 492953, 2010;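 active = inhibition above the mean of all tested compounds plus 3 SD, cut at about 24% in these data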;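 also: 0% = enzyme with DMSO and 100% = wells lacking PAFAH1B2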
# Target sequence (P68402 whole entry, looked up): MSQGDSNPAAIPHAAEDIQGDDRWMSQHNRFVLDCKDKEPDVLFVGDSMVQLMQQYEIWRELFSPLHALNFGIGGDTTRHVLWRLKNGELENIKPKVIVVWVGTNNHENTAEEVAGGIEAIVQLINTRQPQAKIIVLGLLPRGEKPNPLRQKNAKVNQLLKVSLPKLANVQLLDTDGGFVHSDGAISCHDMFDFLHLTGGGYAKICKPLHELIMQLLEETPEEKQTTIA
# LYPLA2 counter = LYPLA2 inhibitors, primary screen, counter-screen for PME1 inhibitor project, biochemical, fluorescence polarization, FP-Rh probe ABPP; Acyl-protein thioesterase 2 (Homo sapiens), O95372; recombinant LYPLA2; inhibition, % at 5.9 µM; hit rate 0.38% among 320,000; AID 2177, 2009;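 active = inhibition above the screen-wide mean plus 3 SD, limit set per campaign, cut at about 26% in these data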;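 also: 0% = LYPLA2 with DMSO and 100% = wells lacking LYPLA2 enzyme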
# Target sequence (O95372 whole entry, looked up): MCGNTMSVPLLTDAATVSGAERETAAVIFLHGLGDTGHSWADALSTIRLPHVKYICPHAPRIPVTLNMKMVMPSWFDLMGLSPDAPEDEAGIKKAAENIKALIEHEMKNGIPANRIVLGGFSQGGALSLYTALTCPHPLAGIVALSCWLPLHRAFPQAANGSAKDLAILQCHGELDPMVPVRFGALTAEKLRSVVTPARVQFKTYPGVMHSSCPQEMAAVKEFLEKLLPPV
# PAFAH1B3 FP inh = PAFAH1B3 enzyme inhibitors, primary screen, biochemical, fluorescence polarization, human; Platelet-activating factor acetylhydrolase IB subunit alpha1 (Homo sapiens), Q15102; hit rate 0.28% among 340,000; recombinant PAFAH1B3, FP-rhodamine probe; inhibition, % at 3.39 µM;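 active = inhibition above the screen-wide average of all tested compounds plus 3 SD, cut at about 25% in these data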;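 also: 0% = enzyme with DMSO only and 100% = wells lacking PAFAH1B3 protein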
# PAFAH2 inh = PAFAH2 enzyme inhibitors, primary screen, biochemical, fluorescence polarization, human; Platelet-activating factor acetylhydrolase 2, cytoplasmic (Homo sapiens), Q99487; recombinant PAFAH2, FP-rhodamine activity probe; inhibition, % at 3.39 µM; hit rate 0.99% among 340,000; AID 492956, 2010;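 active = inhibition above the mean over all tested compounds plus 3 SD, cut at about 30% in these data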;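 also: inhibitors block probe labeling of enzyme so polarization drops; 0% = enzyme with DMSO and 100% = wells lacking PAFAH2 protein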
# pPAFAH inh = pPAFAH enzyme inhibitors, primary screen, biochemical, fluorescence polarization, human; Platelet-activating factor acetylhydrolase (Homo sapiens), Q13093; recombinant pPAFAH, FP-rhodamine probe fluorescence polarization; inhibition, % at 3.39 µM; hit rate 1.5% among 330,000; AID 463082, 2010;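 active = inhibition above the mean inhibition across the screen plus 3 SD, cut at about 25% in these data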;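 also: inhibitors block binding of the rhodamine activity-based probe so polarization drops; 0% = enzyme with DMSO and 100% = wells lacking pPAFAH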
# An asterisk follows results filed as active; . = no result shown. A selection: hits, their analogues and other compounds. The true share with any hit is near 2.9%.
SMILES,LYPLA1 inh,PAFAH1B2 FP inh,LYPLA2 counter,PAFAH1B3 FP inh,PAFAH2 inh,pPAFAH inh
O=C(COC(=O)c1sc2ccccc2c1Cl)NC1CCCCC1,0.4,0.4,4.4,0.3,-7.8,30.8*
NC(=O)c1ccc(N2CCN(c3ccc(O)cc3)CC2)c([N+](=O)[O-])c1,9.3,-7.5,31.5*,2.7,-0.1,15.9
O=C(c1cc(-c2cccc(Cl)c2)nc2ccccc12)N1CCN(c2ccccn2)CC1,-4.9,-3.6,-1.8,1.5,3.8,4.7
COc1ccccc1NS(=O)(=O)c1ccc(N/N=C/c2ccccc2OCC(=O)O)c([N+](=O)[O-])c1,3.1,9.3,5.8,12.9,15.0,28.6*
O=C(CSc1ncn[nH]1)c1ccc(OC(F)F)cc1,0.3,-1.6,-0.5,0.7,-0.4,-0.5
Cc1cc(C(=O)N/N=C2\CCCC(=O)C2)c(C)n1-c1ccccc1,1.2,-1.6,5.4,6.9,-3.6,28.0*
COc1ccc(-n2c(=O)/c(=C\c3cccs3)s/c2=C(/C#N)C(=O)N2CCN(C)CC2)cc1,0.1,0.8,1.9,-5.3,-1.0,-0.2
COc1cccc2c1nc(C)c1cc(C)oc12,-0.5,-2.2,0.5,3.0,-3.7,-4.1
CC(=O)N1CCN(c2ccc(NCc3ccco3)cc2)CC1,-1.2,-3.4,-2.4,3.5,1.0,9.4
O=C(COC(=O)Cc1ccsc1)Nc1ccc(Cl)cn1,-4.7,2.1,-4.8,5.5,3.4,27.8*
O=C(OCc1cn(-c2ccc(Cl)c(Cl)c2)nn1)c1ccccc1,-4.6,1.3,-4.7,2.7,78.5*,2.8
Cc1oc2cc(Br)c(O)c(Br)c2c1-c1ccccc1,0.2,16.1,1.6,-3.6,71.9*,17.3
CC1=NN(c2ccc(C(=O)O)cc2)C(=O)CC1,2.9,4.9,-5.1,5.6,-2.9,-1.2
COc1ccc(NCC(O)COc2ccc(C(C)(C)C)cc2)cc1 (stereo unspecified),0.2,27.0*,15.6,7.6,0.4,12.3
Cc1nc2cc3ccccc3cc2c(=O)[nH]1,-2.3,-0.1,-1.1,7.0,0.1,26.5*
O=C(O)CSc1cc(NS(=O)(=O)c2cccc([N+](=O)[O-])c2)c2ccccc2c1O,.,27.6*,.,49.3*,27.7,.
COc1ccccc1CNC(=O)COC(=O)c1ccco1,.,5.6,.,-7.5,20.1,0.4
COc1ccccc1CN(C)CC(=O)NC(=O)NC1CCCCC1,1.4,0.2,-1.2,-1.6,-0.3,33.6*
CCOC(=O)c1ccc(-n2c(CCC(=O)O)ccc2-c2cccs2)cc1,-3.3,-3.8,-2.2,4.5,3.6,8.3
COC(=O)c1ccc(C(=O)OC)c(NC(=O)COc2ccccc2OC)c1,3.4,-0.4,2.9,10.9,2.0,8.4
CSc1nc2nccc(-c3ccc(Oc4ccccc4)cc3)n2n1,0.8,-2.0,13.2,0.6,-2.1,29.6*
COC1=CC(=O)c2c(ccc3ncnc(N)c23)C1=O,.,22.1,.,68.7*,48.1*,.
COc1ccccc1OCC(=O)N(Cc1nc(-c2ccccc2)no1)C1CCCCC1,-4.3,-0.5,-1.2,2.0,-3.3,-3.7
O=C(/C=C/c1ccc(Cl)cc1)N1CCN(c2ccc([N+](=O)[O-])c(N3CCOCC3)c2)CC1,6.3,3.0,6.1,-2.4,9.0,1.6
Cc1cc(OCC(=O)NC(Cc2c[nH]c3ccc(O)cc23)C(=O)O)c2c(C)c(C)c(=O)oc2c1 (stereo unspecified),-0.8,13.4,3.0,-1.5,9.2,6.1
NC(=O)CS(=O)(=O)c1nc2ccccc2n1CC(=O)N1CCCCC1,2.4,0.3,6.6,9.3,4.1,-0.1
COc1ccc(NC(=O)COC(=O)c2ccc(-n3nc(C)cc3C)cc2)cc1OC,0.7,2.0,1.0,12.9,7.0,27.2*
CN(CC(=O)Nc1ccc(C#N)cc1)Cc1ccc(Cl)cc1,1.5,31.3*,2.5,15.6,7.6,1.6

# High-throughput results from PubChem.
